Our source for the binding signal values is paper PMC5700166.

Numbering of substitutions follows the chain as printed.

Holding throughout (assay): protein-binding microarray (PBM); PBM: ~300 nM protein, 6 mM HEPES pH 7.8, 80 mM KCl, 0.5 mM EDTA, 0.5 mM EGTA, 6% glycerol, 35 ng/ul poly-dIdC, 1% milk, 1 h, room temperature; Ap Aiptasia and Nv Nematostella (sea anemones) / Co Capsaspora / Aq Amphimedon (sponge) / Dm Drosophila / Hu human; RHD is the Rel homology domain; high values mean tight binding
Holding throughout (conditions): dsDNA, one strand shown

One test deals with T1, GST-Ap-NF-kB RHD (Exaiptasia pallida (Aiptasia), UniProt A0A913YAJ5 2-422).
T1 sequence: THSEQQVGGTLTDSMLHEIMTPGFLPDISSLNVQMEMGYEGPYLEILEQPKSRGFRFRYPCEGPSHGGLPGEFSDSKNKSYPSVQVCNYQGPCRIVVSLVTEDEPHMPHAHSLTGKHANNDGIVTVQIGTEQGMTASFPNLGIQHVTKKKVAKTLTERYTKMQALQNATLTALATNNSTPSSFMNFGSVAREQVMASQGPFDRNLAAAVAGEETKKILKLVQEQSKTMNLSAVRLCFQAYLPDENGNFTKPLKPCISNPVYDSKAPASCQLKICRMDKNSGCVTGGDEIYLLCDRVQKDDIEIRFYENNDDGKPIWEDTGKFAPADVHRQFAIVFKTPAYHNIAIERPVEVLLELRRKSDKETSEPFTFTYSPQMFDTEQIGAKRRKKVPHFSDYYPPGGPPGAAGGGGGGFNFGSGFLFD

Test [1] has as its target T2, GST-Nv-NF-kB (Cys allele) (Nematostella vectensis, UniProt E5G601 2-411).
T2 sequence: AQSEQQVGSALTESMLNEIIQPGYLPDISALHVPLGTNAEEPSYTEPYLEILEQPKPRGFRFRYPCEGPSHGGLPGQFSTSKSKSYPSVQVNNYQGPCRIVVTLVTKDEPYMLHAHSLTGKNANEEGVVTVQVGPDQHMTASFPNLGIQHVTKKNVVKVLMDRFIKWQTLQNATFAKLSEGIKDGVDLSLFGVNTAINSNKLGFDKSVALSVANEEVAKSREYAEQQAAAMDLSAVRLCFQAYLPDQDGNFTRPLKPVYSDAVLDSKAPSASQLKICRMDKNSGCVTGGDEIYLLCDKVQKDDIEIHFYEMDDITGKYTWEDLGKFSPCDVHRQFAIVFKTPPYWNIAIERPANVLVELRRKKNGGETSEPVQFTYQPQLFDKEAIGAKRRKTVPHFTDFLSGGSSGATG

Test [2] concerns the target T3, GST-Nv-NF-kB (Ser allele) (Nematostella vectensis, UniProt A7UNT2 2-411).
T3 sequence: T2 sequence with Q21R, C66S, S207N, E215Q, V217A, E225K, A268E, D399E

For the next test, the target named is T4, GST-Co-NF-kB (Capsaspora owczarzaki, UniProt F1ARL5 200-546).
T4 sequence: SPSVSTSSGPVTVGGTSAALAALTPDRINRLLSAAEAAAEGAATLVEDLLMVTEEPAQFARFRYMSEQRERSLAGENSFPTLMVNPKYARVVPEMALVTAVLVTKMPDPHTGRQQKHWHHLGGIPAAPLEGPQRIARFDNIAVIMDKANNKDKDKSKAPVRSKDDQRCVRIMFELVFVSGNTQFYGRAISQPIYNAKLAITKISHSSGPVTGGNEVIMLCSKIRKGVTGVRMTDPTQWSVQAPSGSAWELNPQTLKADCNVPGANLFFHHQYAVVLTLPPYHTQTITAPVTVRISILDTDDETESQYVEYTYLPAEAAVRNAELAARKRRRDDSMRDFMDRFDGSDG

The next test deals with T5, GST-Dm-Relish (Drosophila melanogaster, UniProt Q94527 99-473).
T5 sequence: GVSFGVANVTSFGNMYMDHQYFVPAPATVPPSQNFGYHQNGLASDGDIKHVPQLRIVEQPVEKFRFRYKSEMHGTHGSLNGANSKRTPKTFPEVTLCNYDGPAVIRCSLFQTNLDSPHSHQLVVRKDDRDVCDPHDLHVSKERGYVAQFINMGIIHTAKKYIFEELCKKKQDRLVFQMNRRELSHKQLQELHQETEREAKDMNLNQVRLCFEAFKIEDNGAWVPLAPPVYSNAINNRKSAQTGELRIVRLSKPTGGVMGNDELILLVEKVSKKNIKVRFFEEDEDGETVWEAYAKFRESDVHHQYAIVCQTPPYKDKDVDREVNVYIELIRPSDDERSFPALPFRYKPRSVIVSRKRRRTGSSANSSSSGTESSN

A further test concerns the target T6, GST-Aq-NF-kB (Amphimedon queenslandica, UniProt A9Y5G7 2-389).
T6 sequence: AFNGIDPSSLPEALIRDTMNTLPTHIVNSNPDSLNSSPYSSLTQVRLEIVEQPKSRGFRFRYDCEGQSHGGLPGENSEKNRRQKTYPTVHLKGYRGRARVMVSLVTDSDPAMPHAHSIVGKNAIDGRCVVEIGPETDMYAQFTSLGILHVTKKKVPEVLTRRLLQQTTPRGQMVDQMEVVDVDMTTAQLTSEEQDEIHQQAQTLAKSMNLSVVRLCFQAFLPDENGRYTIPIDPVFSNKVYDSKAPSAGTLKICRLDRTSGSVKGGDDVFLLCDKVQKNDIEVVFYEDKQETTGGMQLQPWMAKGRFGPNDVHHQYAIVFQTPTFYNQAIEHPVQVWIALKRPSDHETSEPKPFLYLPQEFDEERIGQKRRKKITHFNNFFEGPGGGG

The target of the next test is GST-Hu-p50 (Homo sapiens, UniProt P19838 7-356).
Chain of GST-Hu-p50 (P19838 7-356): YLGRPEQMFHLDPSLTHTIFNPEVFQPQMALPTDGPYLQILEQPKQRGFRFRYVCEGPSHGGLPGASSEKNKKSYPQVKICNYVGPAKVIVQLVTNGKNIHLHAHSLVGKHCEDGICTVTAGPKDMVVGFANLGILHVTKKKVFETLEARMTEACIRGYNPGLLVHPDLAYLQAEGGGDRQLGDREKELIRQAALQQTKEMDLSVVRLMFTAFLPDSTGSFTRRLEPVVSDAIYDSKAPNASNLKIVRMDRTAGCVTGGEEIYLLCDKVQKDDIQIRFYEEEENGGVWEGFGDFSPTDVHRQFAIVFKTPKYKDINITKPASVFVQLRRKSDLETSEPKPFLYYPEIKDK

Turning to “CCGATTAACATCACAACTTTCCCTGATGTTAATCGGGTCTTGATTCGCTTGACGCTGCTG”, the binding signal with GST-Ap-NF-kB RHD was found to be 3.73 z-score; in test [1], 5.95 z-score; in test [2], 6.13 z-score; in the test with GST-Co-NF-kB it was 4.34 z-score; with GST-Dm-Relish it was 2.04 z-score; with GST-Aq-NF-kB, 5.94 z-score. Further, the binding signal with GST-Hu-p50 came out at 4.21 z-score.

For “CCGATTAACATCAAGAATCCCCTTGATGTTAATCGGGTCTTGATTCGCTTGACGCTGCTG”, the binding signal in the test with GST-Ap-NF-kB RHD was 7.94 z-score; in test [1], 9.47 z-score; in test [2] it was 10.9 z-score; with GST-Co-NF-kB it was 2.64 z-score; with GST-Dm-Relish it was 8.39 z-score; with GST-Aq-NF-kB, 7.11 z-score. The binding signal in the test with GST-Hu-p50 turned out to be 7.63 z-score.

With “CCGATTAACATCAATGTTCCCCCTGATGTTAATCGGGTCTTGATTCGCTTGACGCTGCTG”, the binding signal with GST-Ap-NF-kB RHD stood at 6.95 z-score; in test [1], 6.49 z-score; in test [2], 7.58 z-score; with GST-Co-NF-kB, 11 z-score; with GST-Dm-Relish it was 5.32 z-score; with GST-Aq-NF-kB, 6.17 z-score. Moreover, the binding signal in the test with GST-Hu-p50 is 5.74 z-score.

With “CCGATTAACATCAAAAACTCCCCTGATGTTAATCGGGTCTTGATTCGCTTGACGCTGCTG”, the binding signal in the test with GST-Ap-NF-kB RHD was determined as 9.29 z-score; in test [1], 8.96 z-score; in test [2], 9.57 z-score; with GST-Co-NF-kB it was 6.91 z-score; in the test with GST-Dm-Relish, 8.62 z-score; with GST-Aq-NF-kB, 8.06 z-score. Moreover, the binding signal in the test with GST-Hu-p50 stood at 6.46 z-score.

“CCGATTAACATCAACCATTCCCCTGATGTTAATCGGGTCTTGATTCGCTTGACGCTGCTG”: the binding signal in the test with GST-Ap-NF-kB RHD is 5.66 z-score; in test [1], 6.61 z-score; in test [2], 7.06 z-score; with GST-Co-NF-kB, 4.68 z-score; in the test with GST-Dm-Relish, 1.96 z-score; with GST-Aq-NF-kB, 4.45 z-score. In the test with GST-Hu-p50, the binding signal came to 4.88 z-score.

Consider “CCGATTAACATCAGGGGGATAAATGATGTTAATCGGGTCTTGATTCGCTTGACGCTGCTG”, for which the binding signal in the test with GST-Ap-NF-kB RHD worked out at 5.25 z-score; in test [1], 5.54 z-score; in test [2], 5.46 z-score; in the test with GST-Co-NF-kB, 7.85 z-score; with GST-Dm-Relish, 3.78 z-score; with GST-Aq-NF-kB, 4.4 z-score. Moreover, the binding signal with GST-Hu-p50 came to 4.82 z-score.

Take “CCGATTAACATCACTGTTTCCCCTGATGTTAATCGGGTCTTGATTCGCTTGACGCTGCTG”: the binding signal in the test with GST-Ap-NF-kB RHD is 5.28 z-score; in test [1], 7.06 z-score; in test [2] it was 9.29 z-score; in the test with GST-Co-NF-kB, 7.92 z-score; in the test with GST-Dm-Relish, 2.5 z-score; with GST-Aq-NF-kB, 4.25 z-score. In addition, the binding signal in the test with GST-Hu-p50 amounted to 4.88 z-score.

Turning to “CCGATTAACATCAGGGAATTTACTGATGTTAATCGGGTCTTGATTCGCTTGACGCTGCTG”, the binding signal in the test with GST-Ap-NF-kB RHD was 4.29 z-score; in test [1], 6.69 z-score; in test [2], 6.33 z-score; with GST-Co-NF-kB, 3.89 z-score; in the test with GST-Dm-Relish, 6.87 z-score; with GST-Aq-NF-kB it was 6.82 z-score. Further, in the test with GST-Hu-p50, the binding signal is 5.14 z-score.

As to “CCGATTAACATCAAAACTTTCCCTGATGTTAATCGGGTCTTGATTCGCTTGACGCTGCTG”, the binding signal with GST-Ap-NF-kB RHD is 4.81 z-score; in test [1] it was 8.68 z-score; in test [2], 8.65 z-score; with GST-Co-NF-kB it was 6.16 z-score; in the test with GST-Dm-Relish, 4.08 z-score; with GST-Aq-NF-kB it was 7.54 z-score. In the test with GST-Hu-p50, this sequence came in with a binding signal of 5.54 z-score.

Turning to “CCGATTAACATCAAAACTCCCCCTGATGTTAATCGGGTCTTGATTCGCTTGACGCTGCTG”, the binding signal with GST-Ap-NF-kB RHD came to 9.31 z-score; in test [1], 8.47 z-score; in test [2], 9.96 z-score; with GST-Co-NF-kB, 9.22 z-score; with GST-Dm-Relish, 8.02 z-score; with GST-Aq-NF-kB, 7.6 z-score. In the test with GST-Hu-p50, the binding signal was determined as 8.06 z-score.

Take “CCGATTAACATCAAGGGGAAAAATGATGTTAATCGGGTCTTGATTCGCTTGACGCTGCTG”: the binding signal with GST-Ap-NF-kB RHD was 6.62 z-score; in test [1], 8.51 z-score; in test [2], 11 z-score; with GST-Co-NF-kB, 9.12 z-score; with GST-Dm-Relish, 4.24 z-score; in the test with GST-Aq-NF-kB, 6.11 z-score. In the test with GST-Hu-p50, this sequence showed a binding signal of 6.67 z-score.

“CCGATTAACATCAGAGGATTCCCTGATGTTAATCGGGTCTTGATTCGCTTGACGCTGCTG”: the binding signal in the test with GST-Ap-NF-kB RHD came to 3.72 z-score; in test [1], 4.52 z-score; in test [2] it was 4.31 z-score; with GST-Co-NF-kB it was 2.44 z-score; in the test with GST-Dm-Relish, 7.61 z-score; in the test with GST-Aq-NF-kB it was 4.43 z-score. This sequence also came in with a binding signal in the test with GST-Hu-p50 of 2.84 z-score.
